# Compounds with a hit are over-represented: about 0.52% of the library has one in this group of screens.
# Chronic BCR inh: chronic active BCR signaling inhibition; ABC-DLBCL IkBa-CBG/CBR reporter, luminescence ratio, 4 h; Potency, µM (doses to about 46.1 µM), for the others: top-dose activity change, negative = inhibition, most hits filed as inhibitors; 340,000 tested, 0.05% active; active = well fitted inhibition curve with a large enough effect in the signal ratio, with a control signal flat, not every such curve was filed as active; inconclusive = small, poorly fitted or top-dose-only effect, or effect the other way, or a change in a side signal; the % refers to the signal ratio;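 also: plate controls were basal doxycycline-induced cells for no effect and cells given 10 µM MG132 for full effect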
#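 Concentration-response series (up to 46 uM) were applied to TMD8 dual-reporter cells for 4 h at 37C with doxycycline. Green/red ratio, after filter-overlap correction, defined %Activity; red signal alone was normalised to basal cells and zero luminescence.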
# uPA surface inh: cell surface uPA generation inhibition; cell surface uPA generation assay, qHTS; 330,000 tested, 0.31% active; Potency, µM (highest dose often 38.3 µM), for the others: top-dose activity change, negative = inhibition, actives largely listed as inhibitors; active = well fitted inhibition curve with a large enough effect; inconclusive = small, poorly fitted or top-dose-only effect; inactive = no such curve, though single readings can be large or run the other way; tested in mouse RAW 264.7 cells; also: nearly all actives have a fitted effect of over 55% in size
# USP2a inh: inhibitors of human ubiquitin-specific protease USP2a | AID 463254 | USP2 core, Ub-CHOP2 coupled fluorogenic reporter, 485/531 | 330,000 tested, 0.01% active | Potency, µM (top dose mostly 38.3 µM), inactives show at the highest dose activity change, negative = inhibition, actives largely listed as inhibitors;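 also: plate controls were DMSO wells for no effect and full inhibition by NEM control for full effect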
#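 USP2 core (10nM final) preincubated 30min RT with compound in 20mM Tris-HCl pH 8.0, 2mM CaCl2, 2mM beta-mercaptoethanol, 0.05% CHAPS; 25nM Ub-CHOP2 plus 25nM reporter substrate added, fluorescence (Ex485/Em531) read after 60min.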
# RGS4 inhibitor: human RGS4 inhibition; Transcreener GDP fluorescence polarization, RGS4-accelerated GTP hydrolysis; Potency, µM (top dose mostly 114 µM), for the others: at the top dose activity change, negative = inhibition, usual class: inhibitors; P49798; 390,000 tested, 0.039% active; also: nearly all actives have a fitted effect of over 75% in size
#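 MLSMR compounds (23 nl, pin-transferred) preincubated 10 min at room temperature with a 500nM (2x) first reagent, then RGS4 at 900nM (2x) plus Transcreener GDP mix added; fluorescence polarization (620/688 nm) read before and after 90 min at 30 °C.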
# Eya2 inh: Eya2 (human) phosphatase inhibition; O00167; recombinant Eya2, OMFP fluorescence dephosphorylation (OMFP is methylfluorescein phosphate); Potency, µM (series often up to 76.9 µM), for the others: top-dose activity, negative = inhibition, hits mostly inhibitors; 330,000 tested, 0.006% active; AID 488837
#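 Eya2 (0.2 uM) preincubated 10 min at ambient with compound, then OMFP substrate added at 50 uM; 10 min reaction in 50 mM HEPES pH 7.5, 50 mM NaCl, 5 uM MgCl2, 0.05% BSA, 1 mM DTT. Fluorescence read at Ex 485/Em 525 nm.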
# GCN5L2 inh: inhibitors of human GCN5L2 histone acetyltransferase; Q92830; GCN5L2 HAT assay, ThioGlo1 CoA-SH fluorescence; Potency, µM (titrated, usually from 58.9 µM), inactives show at the highest dose activity change, negative = inhibition, most hits filed as inhibitors; 390,000 tested, 0.21% active; AID 504327
# Target sequence (Q92830 whole entry, looked up): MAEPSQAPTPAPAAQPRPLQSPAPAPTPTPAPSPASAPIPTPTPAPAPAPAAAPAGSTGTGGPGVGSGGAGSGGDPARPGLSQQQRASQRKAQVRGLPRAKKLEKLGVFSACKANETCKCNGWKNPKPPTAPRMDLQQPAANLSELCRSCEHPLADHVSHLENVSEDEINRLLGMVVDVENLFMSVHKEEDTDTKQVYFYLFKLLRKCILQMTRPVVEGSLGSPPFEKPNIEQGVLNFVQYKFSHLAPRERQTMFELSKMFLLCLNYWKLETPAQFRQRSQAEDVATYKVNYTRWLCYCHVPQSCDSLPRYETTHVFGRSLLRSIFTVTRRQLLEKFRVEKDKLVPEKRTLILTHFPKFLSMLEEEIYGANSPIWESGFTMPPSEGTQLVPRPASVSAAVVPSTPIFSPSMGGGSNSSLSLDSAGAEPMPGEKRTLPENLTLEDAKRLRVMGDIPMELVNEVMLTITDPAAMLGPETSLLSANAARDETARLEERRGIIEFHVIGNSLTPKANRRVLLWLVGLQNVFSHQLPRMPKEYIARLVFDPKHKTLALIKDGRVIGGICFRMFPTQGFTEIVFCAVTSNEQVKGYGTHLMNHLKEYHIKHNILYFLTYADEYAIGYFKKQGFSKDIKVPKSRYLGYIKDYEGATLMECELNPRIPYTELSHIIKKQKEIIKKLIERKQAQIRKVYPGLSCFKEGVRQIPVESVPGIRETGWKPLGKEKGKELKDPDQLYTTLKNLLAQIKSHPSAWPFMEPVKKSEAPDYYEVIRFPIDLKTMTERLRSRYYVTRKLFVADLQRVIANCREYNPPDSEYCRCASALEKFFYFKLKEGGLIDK
#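 Fluorescence readout, Ex340nm/Em540nm: ThioGlo1 (50uM final) reacts with free CoA thiol released as 20nM GCN5L2 acetylates H3(1-25) peptide (75uM) using acetyl-CoA (70uM). Compound and enzyme sat 15 min beforehand; 20 min room-temperature reaction.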
# Numbers without * were called inactive; u = inconclusive; x = no result shown; ! = a repeat was not active; [ ] = remark or other dose. Unless noted, calls follow the shape of the dose curve; as a rule, active = well fitted curve in the direction sought with a large enough effect; inconclusive = small, poorly fitted or top-dose-only effect, or another doubt; inactive = no such curve, though single readings can be large; an effect the other way counts as inactive or inconclusive. Unless noted, % is scaled to controls: 0 for no effect and ±100 for the full control effect; potency is read from the fitted curve at half-maximal effect.
SMILES,Chronic BCR inh,uPA surface inh,USP2a inh,RGS4 inhibitor,Eya2 inh,GCN5L2 inh
C/C1=C2/[N-]C(C(CC(N)=O)[C@@]2(C)CCC(=O)NCC(C)OP(=O)([O-])O[C@H]2[C@@H](O)[C@@H](n3cnc4cc(C)c(C)cc43)O[C@@H]2CO)[C@]2(C)N=C(/C(C)=C3N=C(/C=C4N=C1C(CCC(N)=O)C\4(C)C)[C@@H](CCC(N)=O)[C@]\3(C)CC(N)=O)[C@@H](CCC(N)=O)[C@]2(C)CC(N)=O.CC(=O)O.[Co] (some centres undefined),x,x,x,x,x,-16.0%
CC[n+]1ccccc1/C=C1\Sc2ccc(C)cc2N1C,-0.4%,7.08µM*,-0.7%,-18.8%,16.4%,-2.3%
COc1cccc(NC(=O)Cn2c(=O)n(Cc3nc(-c4ccccc4)no3)c(=O)c3ccccc32)c1,x,x,x,-6.3%,x,-11.5%
Cc1cc(C)n2c(=S)[nH]nc2n1,3.7%,5.8%,-0.5%,-53.9%[11.4 µM],4.2%,25.1µM*
Clc1cccc(CNc2cc(-c3ccccc3)nc3nncn23)c1,x,x,x,2.3%,x,0.4%
CCCCCCCCCC(=O)OCC(CO)OC(=O)CCCCCCCCC (centres undefined),x,x,x,26.7µM*,x,-10.6%
Cc1cc(C)cc(NC(=O)C(=O)NCC(c2cccnc2)N2CCc3ccccc3C2)c1 (centres undefined),x,x,x,-10.6%,x,-2.1%
COc1ccc(NC(=O)c2cnn(-c3ccc(C)c(C)c3)c2C2CCNCC2)cc1OC,-8.2%,x,x,-30.4%,x,-1.5%
Clc1ccc(-c2cccs2)nn1,0.2%,0.7%,0.3%,16.0%,1.3%,-4.8%
Cc1cc(C)n2cnnc2n1,7.2%,2.7%,1.2%,-1.5%,1.6%,0.8%
Cc1cc2[nH]c3c4ccccc4nc(C)c3c2cc1C,x,10µM*,x,1.2%,x,x
CCCOc1cccc(C(=O)N(Cc2ccc(C)o2)C2CCS(=O)(=O)C2)c1 (centres undefined),x,x,x,17.9%,x,2.7%
O=C(/C=C/c1ccc(Cl)cc1Cl)Nc1cccc(S(=O)(=O)NC2=NCCC2)c1,u,4.47µM*,-1.1%,-109.4%[56.9 µM],11.1%,-18.1%
CC1CCc2c(sc(NC(=O)c3cccs3)c2C(=O)O)C1 (centres undefined),u,3.98µM*,-3.6%,-4.9%,11.3%,-11.2%
Cc1cccn2c(=O)c3cc(C(=O)NC4CCCCC4)c(=N)n(Cc4ccccc4)c3nc12,3.0%,-3.9%,-27.2%,-16.8%,-28.3%,15.8µM*
CCCCCCn1c(SCCCC)nc2c1c(=O)[nH]c(=O)n2C,1.1%,2.3%,4.6%,-34.4%,13.9%,-19.7%
CCN(CC)CCCC(C)Nc1c2ccc(Cl)cc2nc2ccc(OC)cc12 (centres undefined),u,x,u,21.2µM*,10.5%,u
Cc1ccc(N=C2NC(=O)/C(=C/c3cccn3C)S2)cc1,u,2.82µM*,-1.5%,-13.4%,19.4%,1.3%
COc1ccc(OC)c2sc(N3CCN(C(=O)C(C)(C)C)CC3)nc12,u,x,x,5.9%,x,-0.8%
C=CC[n+]1c(-c2ccc(C)cc2)csc1Nc1ccc(NC(C)=O)cc1,-3.9%,7.08µM*,-1.2%,5.1%[56.9 µM],-3.9%,-20.2%
O=C1CCCN1CCCN=c1c([N+](=O)[O-])nn(-c2ccc(Cl)cc2)n1O,u,-15.9%,-0.5%,-11.3%,-6.0%,-7.8%
CC[C@@]1(c2ccccc2)NC(=O)NC1=O,x,x,x,x,x,40.8%
O=C1/C(=C/c2ccncc2)Cc2ccccc21,-16.2%,-11.1%,-1.1%,-22.3%,3.8%,-2.3%
[N-]=[N+]=Nc1ccc(C(=O)CSC[C@H](NC(=O)CC[C@H](N)C(=O)O)C(=O)NCC(=O)O)cc1,x,x,x,3.36µM*,0.3%,7.94µM*

# Screening results deposited in PubChem BioAssay by National Center for Advancing Translational Sciences (NCATS).
